Measured values taken from PubChem BioAssay (Tox21).
Records with an inconclusive call do not appear. Active and inactive are the calls of the source. Calls follow the shape of the dose curve; as a rule, active = well fitted curve in the direction sought with a large enough effect in the signal ratio in the repeat runs (not every such curve was filed as active); inconclusive = weak or mixed curves, or effect the other way; inactive = no such curve, though single readings can be large or run the other way; the % refers to the signal ratio.

The molecules below were run against Estrogen receptor (Homo sapiens) (UniProt P03372) (assay: qHTS assay to identify small molecule antagonists of the estrogen receptor alpha (ER-alpha) signaling pathway (AID 743069)). Conditions: HEK293 ER-alpha-UAS-bla, beta-lactamase ratio, antagonist mode; series mostly up to 69.4 µM; activity, negative = inhibition: at the top concentration.
Excerpt: National Center for Advancing Translational Sciences [NCATS]
NIH Chemical Genomics Center [NCGC]
U.S. Environmental Protection Agency [EPA]
National Institutes of Environmental Health Sciences [NIEHS]
National Toxicology Program [NTP]
U.S. Food and Drug Administration [FDA]
Estrogen receptor (ER), a nuclear hormone receptor, plays an important role in development, metabolic homeostasis and reproduction. Two subtypes of ER, ER-alpha and ER-beta have similar expression patterns with some uniqueness in both types. Endocrine disrupting chemicals (EDCs) and their interactions with steroid hormone receptors like ER causes disruption of normal endocrine function. To identify the compounds that inhibit ER signaling, an ER-alpha-UAS-bla GripTiteTM cell line (Invitrogen, Carlsbad, CA, USA) containing a beta-lactamase reporter gene under the control of an Upstream Activator Sequence (UAS) stably integrated into HEK293 cells was used to screen the Tox21 10K compound library.
Tox21 Assay Protocol Summary:
ER-alpha-bla cells were cultured in assay medium containing 2% charcoal stripped FBS overnight in the culture flasks before the assay was performed. The cells were dispensed at 5,000 cells/5 uL of assay medium per well into black wall/clear-bottom 1536-well plates using a Multidrop Combi (ThermoFisher Scientific, Waltham, MA) dispenser. After the assay plates were incubated at a 37C and 5% CO2 for 4 hr, 23 nL of compounds dissolved in DMSO, positive controls or DMSO only was transferred to the assay plate by a Pintool station (Kalypsys, San Diego, CA), followed by addition of 1 uL of 17beta-estradiol in assay medium using a Flying Reagent Dispenser (Aurora Discovery, San Diego, CA). The plates were incubated at 37C and 5% CO2 for 18 hr. Then 1 uL of LiveBLAzerTM B/G FRET substrate was added using a Flying Reagent Dispenser, the plates were incubated at room temperature for 2 hours, and fluorescence intensity was measured by an Envision plate reader (PerkinElmer, Shelton, CT).
% is scaled to controls: 0 for no effect and ±100 for the full control effect.

Sequence of Estrogen receptor (Homo sapiens) (P03372 whole entry, looked up): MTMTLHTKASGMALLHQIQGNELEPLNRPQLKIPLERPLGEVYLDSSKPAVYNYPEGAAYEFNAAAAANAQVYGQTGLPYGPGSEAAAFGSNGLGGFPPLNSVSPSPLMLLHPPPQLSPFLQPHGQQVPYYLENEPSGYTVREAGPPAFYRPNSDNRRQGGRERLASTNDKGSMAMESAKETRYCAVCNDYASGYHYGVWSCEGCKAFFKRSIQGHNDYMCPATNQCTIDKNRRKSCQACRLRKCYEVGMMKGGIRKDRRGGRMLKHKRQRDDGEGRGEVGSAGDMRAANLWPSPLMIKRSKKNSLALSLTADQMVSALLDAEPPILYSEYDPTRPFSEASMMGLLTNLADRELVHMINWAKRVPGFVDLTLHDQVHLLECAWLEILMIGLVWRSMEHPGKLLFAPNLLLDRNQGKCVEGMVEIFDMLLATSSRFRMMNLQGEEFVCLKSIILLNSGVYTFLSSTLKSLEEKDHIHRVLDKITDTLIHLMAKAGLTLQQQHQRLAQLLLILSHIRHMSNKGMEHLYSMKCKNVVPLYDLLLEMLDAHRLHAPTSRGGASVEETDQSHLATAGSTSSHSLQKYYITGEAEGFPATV

SMILES	activity, negative = inhibition	Potency
CCOCCC(=O)OCC	11.1% [at 79.1 µM] (inactive)	–
c1ccc(CNc2ncnc3c2ncn3C2CCCCO2)cc1 (stereo not given)	-0.53% (inactive)	–
N[C@@H](Cc1cc(I)c(O)c(I)c1)C(=O)O	27.3% (inactive)	–
CCO[Si](C)(CCCOCC1CO1)OCC (stereo not given)	13.5% (inactive)	–
O=C(C(=O)c1ccco1)c1ccco1	7.29% [at 79.1 µM] (inactive)	–
Cc1ccc(S(=O)(=O)NC(=O)NC2CCCCC2)cc1	3.21% (inactive)	–
CC(C)(C)S	20.1% [at 79.1 µM] (inactive)	–
COc1ccc(C(=O)NCc2ccc(OCCN(C)C)cc2)cc1OC	-13.7% (inactive)	–
Nc1nc2ccc(OC(F)(F)F)cc2s1	-32.8% (inactive)	–
CCC(CO)(CO)CO	-3.52% [at 79.1 µM] (inactive)	–
COC(=O)c1sccc1S(N)(=O)=O	-18.4% (inactive)	–
O=NN(CCCl)C(=O)NCCCl	1.31% (inactive)	–
CCOC(=O)c1c(N)sc2c1CCN(Cc1ccccc1)C2	-8.44% (inactive)	–
CC(C)c1ccc(C(=O)N=C(N)N)cc1S(C)(=O)=O	19.4% (inactive)	–
O=C1[C@@H]2[C@H]3CC[C@H](C3)[C@@H]2C(=O)N1CCCCN1CCN(c2ncccn2)CC1	-25.5% (inactive)	–
O=C(O)c1cccc(Oc2ccccc2)c1	3.15% (inactive)	–
C/C(C=O)=C\c1ccccc1	11.4% (inactive)	–
C=C(C)C(=O)OCCC(F)(F)C(F)(F)C(F)(F)C(F)(F)C(F)(F)C(F)(F)F	-4.48% (inactive)	–
CNC1CCCN(c2c(F)cc3c(=O)c(C(=O)O)cn(C4CC4)c3c2OC)C1 (stereo not given)	-3.24% (inactive)	–
O=P(O)(O)Oc1ccccc1	-6.01% (inactive)	–

SMILES	activity, negative = inhibition	Potency
O=c1[nH][nH]c(=O)c2cc([N+](=O)[O-])ccc12	5.63% [at 79.1 µM] (inactive)	–
CCCCCCCCCCCC(=O)OCC(O)CO (stereo not given)	–	inactive
COc1ccc(C2C(=O)c3ccccc3C2=O)cc1	6.52% (inactive)	–
O=[N+]([O-])C1(Br)COCOC1	-22.7% (inactive)	–
CC[C@H]1OC(=O)[C@H](C)[C@@H](O[C@H]2C[C@@](C)(OC)[C@@H](O)[C@H](C)O2)[C@H](C)[C@@H](O[C@@H]2O[C@H](C)C[C@H](N(C)C)[C@H]2O)[C@](C)(O)C[C@@H](C)CN(C)[C@H](C)[C@@H](O)[C@]1(C)O	–	inactive
O=C(O)CCS	11.2% [at 79.1 µM] (inactive)	–
COC(=O)CC(C(C)=O)C(=O)OC (stereo not given)	10.9% (inactive)	–
O=C(/C=C/c1ccc([N+](=O)[O-])cc1)c1ccccc1	13.1% (inactive)	–
C=CCOC(=O)COCCC(C)C	-15% (inactive)	–
CC(=O)C(=O)CC(C)C	-7.04% (inactive)	–
CC(=O)Oc1cccc(O)c1	16% (inactive)	–
CC(=O)c1ccc[nH]1	15.5% (inactive)	–
CCN(CC)C(=O)/C(C#N)=C/c1cc(O)c(O)c([N+](=O)[O-])c1	30.7% (inactive)	–
CC(C)(O)CCc1ccccc1	16.2% (inactive)	–
COc1cc(NS(=O)(=O)c2ccc(N)cc2)nc(C)n1	5.34% (inactive)	–
CC(C)(C)C1(CCc2ccc(Cl)cc2)CO1 (stereo not given)	-19.5% (inactive)	–
COc1ccc(-c2cc(C(F)F)nn2-c2ccc(S(N)(=O)=O)cc2)cc1F	-4.76% (inactive)	–
CCCCCCC(O)CCOC(C)=O (stereo not given)	-16.2% [at 214 µM] (inactive)	–
CC(C)(C)NCC(O)COc1cccc2c1C[C@H](O)[C@H](O)C2 (stereo not given in full)	6.87% [at 32.6 µM] (inactive)	–
O=C(Nc1ccc(C(=O)O)c(O)c1)c1ccccc1	10.1% (inactive)	–
